A selection: hits, their analogues and other compounds. The true share with any hit is near 15%.
Sm TGR inh: qHTS Assay for the Inhibitors of Schistosoma Mansoni Peroxiredoxins | Schistosoma mansoni thioredoxin glutathione reductase (TGR), Q962Y6 | purified TGR, DTNB reduction, TNB absorbance 405 nm | Potency, µM (doses to about 114 µM), for inactives: at the top dose activity change, negative = inhibition, hits mostly inhibitors | 360,000 compounds, 3% hits | AID 485364, 2010; also: potency is read from the fitted curve at half-maximal effect; % is scaled to controls: 0 for no effect and ±100 for the full control effect; nearly all actives have a fitted effect of over 60% in size
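TGR 20 nM + NADPH 100 uM (dispensed conc.), cpd preinc 15 min RT; start with NADPH (500 uM addition) then DTNB (15 mM addition). Kinetic TNB absorbance, 405 nm filter. Four-parameter Hill fit across titration.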
Pf growth 48h: Primary qHTS for delayed death inhibitors of the malarial parasite plastid, 48 hour incubation; P. falciparum luciferase growth in erythrocytes, 48 h; Potency, µM (top dose mostly 28.7 µM), inactives show top-dose activity change, negative = inhibition, hits mostly inhibitors; 310,000 compounds, 5.9% hits; also: potency is read from the fitted curve at half-maximal effect; % is scaled to controls: 0 for no effect and ±100 for the full control effect
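Compounds are pin-transferred into medium, infected erythrocytes (2% hematocrit, 0.1% parasitemia final) are added, and plates sit one parasite generation at 37 C in 5% CO2. Detection reagent is then added and luminescence measured.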
SARS PLpro yeast-1: qHTS of Yeast-based Assay for SARS-CoV PLP | S. cerevisiae expressing SARS-CoV PLpro, growth rescue | Potency, µM (doses to about 32.9 µM), without a hit: top-dose activity, positive = growth rescue, hits mostly activators | 330,000 compounds, 0.19% hits | AID 485353, 2010; calls by dose curve; also: potency is read from the fitted curve at half-maximal effect; 0% is about no effect; nearly all actives have a fitted effect of over 55% in size
HCMV inh: qHTS Assay for inhibitors of the human cytomegalovirus (HCMV); HFF cells, HCMV-luciferase reporter, 72 h; stronger effect = lower value; 410,000 compounds, 4.5% hits; activity change, negative = inhibition, % at 57.5 µM; in the data active = activity change below about -60%; inconclusive = no clear call, values can overlap the other calls; inactive = above about -39%; also: % is scaled to controls: 0 for no effect and ±100 for the full control effect
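Two compound doses tested in HFFs infected with HCMV-luciferase, MOI 1 PFU/cell, 72 h at 37C. Lysate luminescence read with OneGlo; data normalized against buffer-only and 10uM Salinomycin inhibitor controls.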
Pf growth 96h: Primary qHTS for delayed death inhibitors of the malarial parasite plastid, 96 hour incubation. 320,000 compounds, 6.9% hits. P. falciparum luciferase reporter growth, 96 h. Potency, µM (highest dose often 28.7 µM), for the others: at the top dose activity change, negative = inhibition, usual class: inhibitors; also: potency is read from the fitted curve at half-maximal effect; % is scaled to controls: 0 for no effect and ±100 for the full control effect
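Infected RBCs, 2% Hct / 0.05% parasitemia final; luciferase-reporter P. falciparum; cpd 96 h, 37 C, 5% CO2; luciferase detection reagent; luminescence.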
HCV inhibitor: qHTS Assay for Inhibitors of Hepatitis C Virus (HCV); Huh7.5.1 HCVcc-Cre infection, luciferase reporter, 44 h; Potency, µM (titrated, usually from 41.8 µM), for inactives: top-dose activity change, negative = inhibition, usual class: inhibitors; 340,000 compounds, 3.4% hits; AID 651820, 2012; also: potency is read from the fitted curve at half-maximal effect; % is scaled to controls: 0 for no effect and ±100 for the full control effect
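Infectious HCV cell culture screen: compound-treated cells (1,000/well, pre-plated 4 h) are infected with HCVcc-Cre at roughly 0.5 moi and grown 44 h. Infection is quantified by luciferase signal after 15 min substrate incubation at room temperature.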
SARS PLpro yeast-2: qHTS of Yeast-based Assay for SARS-CoV PLP: Hit Validation | AID 652038, 2013 | shares compounds with SARS PLpro yeast-1 | 1,000 compounds, 19% hits | calls only | yeast expressing SARS-CoV PLpro, growth phenotype rescue; call rule not given here
The depositor's hits bear a star; i = inactive; ? = inconclusive; . = not tested or not shown; + = active, no number. Unless noted, calls follow the shape of the dose curve; as a rule, active = well fitted curve in the direction sought with a large enough effect; inconclusive = small, poorly fitted or top-dose-only effect, or another doubt; inactive = no such curve, though single readings can be large; an effect the other way counts as inactive or inconclusive.

SMILES	Sm TGR inh	Pf growth 48h	SARS PLpro yeast-1	HCMV inh	Pf growth 96h	HCV inhibitor	SARS PLpro yeast-2
O=C(CCl)Nc1cccc2ncccc12	45µM*	2.3µM*	11µM*	-99*	1%	13µM*	+
O=c1c2ccccc2nc(COc2ccccc2)n1/N=C/c1cc([N+](=O)[O-])ccc1O	-4%	2.6µM*	5.6µM*	-1	?	25%	?
O=c1cc(CSCc2ccc(Cl)cc2)[nH]c(=O)[nH]1	25%	-4%	1%	13	-25%	20%	.
COc1ccccc1N(CC(=O)N/N=C/c1c(O)ccc2ccccc12)S(C)(=O)=O	2%	0%	11µM*	-17	-105%	?	+
N#CC(c1ccc(F)cc1)c1ccc(C(=O)c2ccc(F)cc2)cc1 (configuration not stated)	7%	.	-7%	-26	-24%	?	.
Cc1cc(C)c(S(=O)(=O)N2CCCOC2CNC(=O)C(=O)NCCCn2ccnc2)c(C)c1 (configuration not stated)	5%	-12%	?	-22	13%	2%	?
COc1ccc(C(=O)NCCc2c[nH]c3ccccc23)cc1OC	1%	-15%	-14%	15	?	?	.
O=C(Nc1ccccc1)N1CCCC(c2nc(-c3cccs3)no2)C1 (configuration not stated)	9%	21%	16µM*	-14	.	?	i
Cc1nc(SCc2nc3ccc([N+](=O)[O-])cc3[nH]2)c2oc3ccccc3c2n1	.	.	7%	6	.	.	.
CCCCNC(=O)N1CCc2ccccc2C1	5%	8%	3.2µM*	-34	-16%	12%	i
Cc1nn(CC(=O)NC2(C)CCS(=O)(=O)C2)c(C)c1S(=O)(=O)N(C)C (configuration not stated)	.	.	?	-26	.	3%	i
CC1(C(=O)O)CCN1C(=O)COc1ccc(Cl)cc1 (configuration not stated)	.	.	.	-3	.	.	.
CCCCc1ccc(NC(=S)NN2CCOCC2)cc1	-21%	24%	10µM*	-18	28%	-7%	+
Cc1[nH]c(=S)sc1Cc1ccc(Cl)c(Cl)c1	0%	13%	?	-8	30%	-7%	+
Cc1ccc2nc(-c3cccc(NC(=O)c4cccc5c(Cl)cccc45)c3)oc2c1	8%	.	.	22	.	.	.
COc1cccc(/C=N/Nc2ncnc(Cl)c2N)c1O	-18%	1.7µM*	4.5µM*	-97*	2.6µM*	5.6µM*	i
C=CCNC(=O)C1CC2Cn3c(nc4cc(Cl)c(Cl)cc43)C2N1C (configuration not stated)	-8%	-27%	?	9	43%	17%	i
O=C(Nc1cccc(-c2nn[nH]n2)c1)c1csc2c1CCCC2	-5%	-7%	?	.	?	21%	i
CCOC(=O)C1=C2SCC(=O)N2C(N)=C(C#N)C1	?	16%	?	21	13%	-12%	i
COc1cccc(C(C)NC(=O)c2c(F)cccc2Cl)c1 (configuration not stated)	1%	6%	2%	21	23%	32%	.
O=C(Nc1ccc(Cl)cc1)N(CCCN1CCOCC1)Cc1cccs1	0%	.	?	107	?	-15%	i
CCN1CCN(CCCNC(=O)c2cc3c(s2)-c2c(C)cccc2OC3)CC1	-8%	.	.	-2	.	.	.
COc1cccc(CNCc2cccn2-c2nnc(N3CCN(c4ccccc4)CC3)s2)c1	-3%	.	.	-28	.	.	.
Cc1sc2nc(-c3ccncc3)[nH]c(=O)c2c1-c1ccccc1	-17%	-2%	3%	.	-3%	4%	.

Compound activity as filed in PubChem BioAssay.
